Bioassay records from PubChem.
KLF5 inh – KLF5 expression inhibitors, primary screen, DLD-1 cells, luminescence | DLD-1 KLF5 promoter-luciferase reporter | inhibition, % at 5 µM | 0.23% of 290,000 active | AID 1700, 2009;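 active = inhibition above a per-plate limit of that plate's mean compound inhibition plus 3 SD, cut at about 60% in these data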;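 note: higher means less KLF5 promoter-driven luciferase light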
APP transl inh – inhibitors of APP translation via 5'UTR reporter, primary screen, APP 5'UTR luciferase, SH-SY5Y cells | SH-SY5Y APP 5'UTR-luciferase reporter, luminescence | AID 1285, 2008 | 0.82% of 190,000 active | inhibition, % at 2 µM;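 active = inhibition above a set limit, derived from the sample mean plus 3 SD, cut at about 45% in these data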
IEC-6 cytotox – cytotoxicity in IEC-6 intestinal epithelial cells, primary screen, cytotoxicity control for KLF5 inhibitor project, cell-based, luminescence | 0.78% of 290,000 active | IEC-6 cytotoxicity, luminescence viability | inhibition, % at 5 µM; in the data active = inhibition above about 22%
Ba/F3 V617F tox – reduced viability of JAK2V617F-dependent Ba/F3 cells, primary screen, JAK2V617F inhibitor project, cell-based, Ba/F3 EpoR-JAK2V617F, luminescence; ATP luminescence; inhibition, % at 5.6 µM; 1.1% of 220,000 active; AID 1446, 2008;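 active = inhibition above the campaign mean plus 3 SD over all tested compounds, cut at about 24% in these data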;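 note: cytokine-independent growth of Ba/F3 cells driven by EpoR plus mutant JAK2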
BaF3 parental – parental Ba/F3 cell viability inhibition, counter-screen for JAK2V617F inhibitor project, murine pro-B, CellTiter-Glo luminescence. CellTiter-Glo ATP luminescence. inhibition, % at 5.6 µM. 1.1% of 220,000 active;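 active = inhibition above a per-campaign cutoff, the mean inhibition of all tested compounds plus 3 SD, cut at about 27% in these data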
Hits are given with their value; – = inactive; · = no result given. Hits are enriched below; roughly 1.8% of the tested compounds scored in any of these assays.

SMILES | KLF5 inh | APP transl inh | IEC-6 cytotox | Ba/F3 V617F tox | BaF3 parental
CC(=O)Oc1c(Br)cc(N(C(C)=O)S(=O)(=O)c2ccccc2)c2ccccc12 | – | · | – | · | ·
Cc1ccccc1NC(=O)/C=C/c1cccs1 | – | – | – | – | –
CC[n+]1c(/C=C2/C=C(C)CC(C)C2)sc2ccccc21 (stereo not drawn) | – | – | – | 60 | 55
Cc1ccccc1C(=O)N1CCN(c2ncccn2)CC1 | – | · | – | · | ·
Nc1nnn(CC(=O)N/N=C/c2cccc3ccccc23)n1 | – | 62.3 | – | – | –
N#CC1=C(N)OC2=C(CCc3ccccc32)C1c1ccccc1Cl (stereo not drawn) | – | 94.0 | – | – | –
COc1ccc(C2=Nn3c(nnc3-c3ccncc3)SC2)cc1 | – | – | – | – | –
Cc1ccccc1Cn1ccc(=NCc2ccccc2)cc1 | – | – | – | 100.2 | 79.0
CCOC(=O)c1ccc(N2C(=O)c3n[nH]c(-c4ccco4)c3C2c2cccc([N+](=O)[O-])c2)cc1 (stereo not drawn) | – | – | – | – | –
Cc1ccccc1C1c2[nH]c3ccccc3c2CCN1Cc1cccn1-c1ncccn1 (stereo not drawn) | – | · | – | – | 32.0
CN1CCN(Cc2nc3ccccc3c(=O)n2Cc2nc(-c3ccc4ccccc4c3)cs2)CC1 | – | – | – | 101.8 | –
O=C(NCc1cccs1)C1CCN(c2ccc(S(=O)(=O)N3CCOCC3)cc2Cl)CC1 | 74.3 | 92.7 | 76.1 | 72.6 | 77.8
CCOC(=O)/C=C(\C)Sc1cc(O)c2ccccc2c1O | – | · | 33.7 | – | –
Cc1ccc(C(=O)NC(=S)N2CCN(C)CC2)cc1 | – | 51.6 | – | – | –
Cc1cc(C(=O)N/N=C/c2cc(N=Nc3ccccc3)ccc2O)n[nH]1 | – | 50 | – | – | –
Cn1c(C(=O)N2CCCC(C(=O)N3CCN(C(=O)c4ccco4)CC3)C2)cc2sccc21 (stereo not drawn) | – | – | – | – | –
CCOC(=O)c1cc2c(OC)ccc(OC)c2n1CC(=O)c1ccccc1 | – | · | – | · | ·
C#CC(=O)N(c1ccc(OC)cc1OC)C(C(=O)NC1CCCC1)c1cccs1 (stereo not drawn) | – | – | 102.3 | 100.9 | 26.6
CSc1nc2ccccc2n1Cc1c(Cl)cccc1Cl | – | – | – | – | 29.6
O=C(C1c2ccccc2Oc2ccccc21)N1CCN(c2ccc(Cl)cc2)CC1 | – | – | – | – | –
CCOC(=O)C1CCCN(C(=O)c2cc(S(=O)(=O)N3CCCCC3)c[nH]2)C1 (stereo not drawn) | – | · | – | · | ·
Cc1oc2c(CN3CCCC3)c(O)ccc2c(=O)c1-c1ccc(Cl)cc1 | – | – | – | – | –
CC(C)Cn1c(N)c(C(=O)COC(=O)CC23CC4CC(CC(C4)C2)C3)c(=O)n(C)c1=O | – | – | – | 36.2 | 42.0
CCCCCCCn1c2c(c(=N)c3ccccc31)CCC2 | – | – | 33.6 | 98.8 | 77.9
O=C(COc1ccccc1[N+](=O)[O-])N(Cc1cccc(Br)c1)C1CCS(=O)(=O)C1 (stereo not drawn) | – | · | – | · | ·
SMILES | KLF5 inh | APP transl inh | IEC-6 cytotox | Ba/F3 V617F tox | BaF3 parental
Cc1[nH]c2ccccc2c1CCN(Cc1cccnc1)C(=S)Nc1cccc(F)c1 | – | – | – | 27 | 30
COc1ccc(C)cc1Nc1n[n+](-c2ccccc2)c(-c2ccc(N(C)C)cc2)s1 | – | · | – | · | ·
COC(=O)CN(C#N)c1nc(NC(C)C)nc(OC)n1 | – | – | – | 41.1 | 32.4
O=S(=O)(C/C(=C/CO)S(=O)(=O)c1ccccc1)c1ccccc1 | – | 79.9 | 96.3 | 100.6 | 100.1
Fc1ccc(NC(=S)N2CCCN(c3ccc(C(F)(F)F)cn3)CC2)c(F)c1 | – | · | – | 35.4 | 32.9
CN1/C(=C\C=N\NC(=O)c2cccnc2)C(C)(C)c2ccccc21 | – | – | – | 38 | 43
Cc1ccc(-c2nnc(SCC(C)C)n2C)cc1 | – | – | – | 30.2 | 32.6
Cc1cccc(N2CCN(C(=O)C(Cc3ccccc3)n3cccc3)CC2)c1C (stereo not drawn) | – | – | – | – | –
O=C(O)CCn1c2c(c3ccccc31)CCCC2 | – | – | – | – | –
COC(=O)c1c(NC(NC(=O)c2ccccc2)(C(F)(F)F)C(F)(F)F)sc2c1CCN(C)C2 | – | – | – | – | –
CCc1ccc(-c2nnn(CCC#N)n2)cc1 | – | – | – | – | –
CC(C)CCNC(=O)CCc1nnc(COc2ccccc2)o1 | – | – | – | – | 80.8
Cc1oc2c(CN3CCOCC3)c(O)ccc2c(=O)c1-c1ccc(Cl)cc1 | – | · | – | 41 | 48
COc1ccc(-c2nnc(SCC(=O)Nc3cc(C)on3)o2)cc1 | – | – | – | – | –
CCCn1c2c(c(=N)c3c1CCC3)CCC2 | – | · | – | 46.4 | 54.4
Cc1onc(-c2ccccc2Cl)c1C(=O)N(C)C1CCCCC1 | – | – | – | 67.0 | 61.5
Cc1cccc(C(=O)N2CCCC(CCC(=O)N3CCN(c4ccccn4)CC3)C2)c1 (stereo not drawn) | – | · | – | · | ·
Cc1c(C(=O)N/N=C/c2ccccc2)[nH]c2ccc(Cl)cc12 | – | 52.5 | – | – | –
Cc1cccn2cc(-c3cc4ccccc4oc3=O)nc12 | – | – | – | – | 89.8
CCSc1nc(-c2ccccc2)nc(C(Cl)Cl)n1 | – | 47.1 | – | – | –
COC(=O)c1[nH]c2c(c1C)C(=O)CC(c1ccc(OC)cc1)C2 (stereo not drawn) | – | · | – | · | ·
CC1(C)CC(=O)C2=C(C1)N(CC1CCCO1)C(=O)NC2(C(F)(F)F)C(F)(F)F (stereo not drawn) | – | – | – | – | 38.0
C1CCC(c2nn3c(-c4n[nH]c5c4CCC5)nnc3s2)CC1 | – | – | – | – | –
CN(c1ccccc1)c1ccc(/C=C/[N+](=O)[O-])cc1 | – | 53.7 | – | – | –
Nc1ccc(C(=O)OCC(=O)N2c3ccccc3Sc3ccccc32)cc1[N+](=O)[O-] | – | – | – | – | –
SMILES | KLF5 inh | APP transl inh | IEC-6 cytotox | Ba/F3 V617F tox | BaF3 parental
CC(=O)Nc1ccc(S(=O)(=O)N(Cc2ccccc2)C(C)C)cc1 | – | – | – | 32.0 | 49.9
COc1cc(NS(=O)(=O)c2ccc(NC(=S)NC(=O)CC(C)C)cc2)nc(OC)n1 | – | 54 | – | – | –
CCCc1c(C(=O)N/N=C/c2cccc3ccccc23)nnn1-c1nonc1N | – | · | – | · | ·
CCCn1c2c(c(=N)c3c1CCC3)CCCC2 | – | – | – | 64.9 | 65.2
CN(C)c1ccc(CNC(=O)CCS(=O)(=O)c2ccc3c(c2)oc(=O)n3C)cc1 | – | · | – | · | ·
CC(=O)N1CCCN(Cc2cn(-c3ccc(C)cc3)nc2-c2cccc(C)c2)CC1 | – | – | – | – | 40.6
COC(=O)c1ccccc1NC(=O)Cn1c(-c2nonc2N)nc2ccccc21 | – | 95 | 35 | 50 | 50
O=C(/C=C/c1cccs1)NC(=S)NNC(=O)c1ccccc1O | – | – | – | 94 | 54
O=C(NCc1ccccc1Cl)c1nnc(CS(=O)(=O)c2ccccc2)o1 | – | · | – | · | ·
CCCn1c(SCC(=O)c2c(C)[nH]c(C)c2C(=O)OCC)nc2ccccc21 | – | – | – | – | –
Cc1ccc(CN(C(=O)c2ccc([N+](=O)[O-])cc2)C2CCS(=O)(=O)C2)o1 (stereo not drawn) | – | · | – | · | ·
CC1=Nc2ccccc2/C1=C/c1nc(-c2ccc(C)s2)oc1O | – | – | – | – | –
COCCCNC(=S)NNC(=O)c1cc(Cl)c(O)c(Cl)c1 | – | · | – | – | –
COc1ccc(/C=N/Nc2nnc(C)n2N)cc1OC(C)=O | – | · | – | · | ·
